In PubChem BioAssay AID686940 (The Scripps Research Institute Molecular Screening Center, 2013):
The whole screen tested about 370,000 compounds, of which about 2,600 (0.7%) were called active.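 How the source made its calls: active means inhibition above a per-plate cutoff, mean inhibition of test wells between control levels plus 3 SD (cut at about 38% in these data); inactive means the rest.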 The entries come from a sample that favours actives as a whole.

Molecular target: COUP transcription factor 2 (Homo sapiens) (UniProt P24468)
Sequence (P24468 whole entry, looked up): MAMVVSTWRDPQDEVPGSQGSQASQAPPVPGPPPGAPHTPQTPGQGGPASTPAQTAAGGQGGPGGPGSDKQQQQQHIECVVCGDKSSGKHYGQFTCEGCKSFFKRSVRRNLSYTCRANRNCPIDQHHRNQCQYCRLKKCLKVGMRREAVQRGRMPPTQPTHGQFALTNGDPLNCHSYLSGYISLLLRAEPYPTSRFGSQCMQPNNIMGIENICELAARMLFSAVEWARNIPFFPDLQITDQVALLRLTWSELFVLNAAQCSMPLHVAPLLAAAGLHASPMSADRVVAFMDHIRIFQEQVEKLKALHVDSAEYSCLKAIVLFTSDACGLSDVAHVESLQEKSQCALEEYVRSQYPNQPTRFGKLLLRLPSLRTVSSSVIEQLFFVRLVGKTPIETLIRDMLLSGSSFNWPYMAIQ
Test: NR2F2 transcriptional activity inhibitors, primary screen, cell-based, luciferase reporter, HEK293T, luminescence (AID 686940);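 further: cells cotransfected with COUP-TFII expression vector driving the NGFI-A reporter; 0% = median of COUP-TF2 test wells and 100% = reporter-only cells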
Conditions: HEK293T NGFI-A luciferase reporter, at 8.6 µM, stronger effect = higher value

| SMILES | inhibition |
| --- | --- |
| CCn1c(=O)n2n(c1=O)[C@@]1(C=C3CCCC[C@H]32)N=C(NC(=O)c2ccccc2)N(Cc2ccccc2)[C@H]1Cc1ccccc1 | 22.3% (inactive) |
| Cc1c(C)c2cc3c4c(oc3c(C)c2oc1=O)CCCC4 | -4.7% (inactive) |
| CCc1ccc(N(CC)c2ncnc3nc[nH]c23)cc1 | 39.6% (active) |
| COc1ccc(CNC(=O)C(C)n2nc(C)c3c(C)n(-c4ccccc4)nc3c2=O)c(OC)c1 (configuration not stated) | 10.4% (inactive) |
| COc1ccc(S(=O)(=O)N2CCCCC2)cc1NC(=O)C1CC(=O)N(c2ccc3c(c2)OCCO3)C1 (configuration not stated) | 0.74% (inactive) |
| C=CCNc1ncnc2ccc(Br)cc12 | 48.3% (active) |
| Cc1nc(C(=O)Nc2ccc(Cl)cc2)sc1C1(C)CC(c2ccccc2)=NO1 (configuration not stated) | 5.05% (inactive) |
| O=C(NCc1ccco1)C1CCCN(S(=O)(=O)c2ccc(Cl)s2)C1 (configuration not stated) | -2.82% (inactive) |
| CCCCNC(=O)C[C@@H]1C(=O)N(CCc2ccc(Cl)cc2)C2=CCCC[C@]21C(=O)OCC | 15.3% (inactive) |
| COc1ccc(-c2csc3ncnc(N4CCN(S(=O)(=O)c5cccc(F)c5)CC4)c23)cc1 | -7.61% (inactive) |
| COc1ccc2c(c1)c(=Cc1ccc(N(C)C)cc1)c1cc(-c3ccccc3)[n+](C)n12 | 76.4% (active) |
| O=C(CCc1ccccc1)NCCc1cccs1 | -20.7% (inactive) |
| CC(C)CNc1cccc2c1S(=O)(=O)N(Cc1cn(Cc3ccc(Cl)cc3)nn1)Cc1ccccc1O2 | 5.91% (inactive) |
| C[C@@H]1ON(C)[C@H]2C[C@H]3c4[nH]c5cccc(-c6ccc7c(c6)OCO7)c5c4CCN3C[C@@H]12 | -15.3% (inactive) |
| O=C(Nc1ccc(CSc2ccccc2)cc1)c1ccc(CN2CCOCC2)cc1 | 68.5% (active) |
| CCOC(=O)C1=C(CC)Nc2ccccc2N=C1N | -4.65% (inactive) |
| C#CCN([C@H](C(=O)OC)C(C)CC)S(=O)(=O)c1ccccc1Br (some centres not stated) | -21.6% (inactive) |
| COc1cccc(CNC(=O)C2CCCN(c3nc4ccccc4o3)C2)c1OC (configuration not stated) | -7.71% (inactive) |
| COc1ccc([C@H]2OC(=O)C[C@H]2C(=O)N2CCN(c3ccccc3F)CC2)cc1OC | -8.84% (inactive) |
| COc1ccc(CN2C(=O)N3Cc4cc(OC)ccc4C3CS2(=O)=O)cc1 (configuration not stated) | -0.26% (inactive) |
| CCCNC(=O)Nc1ccc2c(c1)C(=O)N(C)[C@H]1CC[C@H](CC(=O)NCC3CCCCC3)O[C@@H]1CO2 | 9.56% (inactive) |
| COc1ccccc1C(=O)CSc1nnc(-c2ccccn2)n1-c1ccccc1 | 9.59% (inactive) |
| CCCS(=O)(=O)N1CCC(CCOc2ccccc2)(C(=O)OCC)CC1 | 12% (inactive) |
| Cc1cc(C)nc(NC(=S)N2CCN(c3ccc(C(F)(F)F)cn3)CC2)c1 | 22.9% (inactive) |
| CCc1cc2c(NC3CCCC3)ncnc2s1 | 39.9% (active) |
| Cc1ccc(Nc2nc(CSc3nnc(-c4ccncc4)n3-c3ccccc3C)cs2)cc1 | 39.8% (active) |

| SMILES | inhibition |
| --- | --- |
| COc1cccc(N(C)C(=O)[C@@H](C)[C@@H](O)c2ccc3ccccc3c2)c1 | -11.8% (inactive) |
| Cc1nc(CNc2ncnc3ccc(-c4ccc5c(c4)OCO5)cc23)cs1 | 10.5% (inactive) |
| Cc1c(C(C)c2ccccc2O)[nH]c2ccccc12 (configuration not stated) | 13.6% (inactive) |
| CC(=O)Nc1ccc(OC[C@@H](O)CN2CCC(C(O)(c3ccccc3)c3ccccc3)CC2)cc1 | -20.7% (inactive) |
| COc1cc(C(=O)NCc2nnc(SCC(=O)c3ccc(Cl)cc3)o2)cc(OC)c1OC | 7.38% (inactive) |
| Cc1cccc(C(=O)Nc2c(-c3ccc(F)cc3)nc3ncccn23)c1 | -5.63% (inactive) |
| CCC(=O)Nc1ccc2c(c1)C(=O)N(C)[C@@H]1CC[C@@H](CC(=O)NCCc3ccccc3)O[C@H]1CO2 | 19% (inactive) |
| Cc1ccc(OCCCC(=O)N2CCOCC2)c(C)c1 | -6.33% (inactive) |
| COc1ccc(C(=O)OCCN2CCN(C3CN(Cc4cn(Cc5ccccc5F)nn4)S(=O)(=O)C3)CC2)cc1OC (configuration not stated) | 18.4% (inactive) |
| COC(=O)[C@]12C[C@H](CC(=O)N3CCOCC3)C(=O)N(Cc3ccc(Cl)cc3Cl)C1=C[C@H](COCc1ccccc1)O[C@@H]2C | -11.3% (inactive) |
| CCc1cc2c(SCC(=O)Nc3ncc(Cl)c(C)c3Cl)ncnc2s1 | 12.8% (inactive) |
| CC(CCN1CCC(C(O)(c2ccccc2)c2ccccc2)CC1)Oc1ccc(C(F)(F)F)cc1 (configuration not stated) | 9.47% (inactive) |
| O=C(CN1CCCc2ccccc21)NCc1ccc(F)cc1 | 5.12% (inactive) |
| CN(C(N)=NC(=O)/C=C/c1ccccc1)C(C#Cc1ccccc1)Cc1ccccc1 (configuration not stated) | 4.75% (inactive) |
| Nc1[nH]c(/C=C2/CCCCC2n2[nH]c(=O)n(-c3ccccc3)c2=O)c(Cc2ccccc2)[n+]1Cc1ccccc1 (configuration not stated) | 10.8% (inactive) |
| Cc1ccc(NC(=O)CN(C)Cc2ccc(F)cc2)c([N+](=O)[O-])c1 | -11.4% (inactive) |
| CCCCNc1nc2c(c(=O)n(C)c(=O)n2C)n1Cc1cccc(OC)c1 | 53.5% (active) |
| CN(C)S(=O)(=O)c1ccc(C(=O)NCC(C)(C)N2CCOCC2)cc1 | 15.8% (inactive) |
| Cc1ccc(C)c(S(=O)(=O)N2CCN(c3ncnc4sccc34)CC2)c1 | 61.2% (active) |
| COc1ccc(CCNC(=O)COC(=O)Cc2cc(OC)c(OC)c(OC)c2)cc1 | 2.38% (inactive) |
| CC(=O)C1(C(=O)Nc2nccs2)CC(c2ccccc2C(F)(F)F)=NO1 (configuration not stated) | -12.3% (inactive) |
| Cn1nccc1C(=O)NC1CCCc2c1cnn2-c1ccc(F)cc1F (configuration not stated) | 60.9% (active) |
| Cc1ccc(S(=O)(=O)NCc2nc3ccccc3c(=O)n2N)cc1 | 0.39% (inactive) |
| CN(C)Cc1cn(-c2ccc(-c3noc4c3C(=O)N(CC(=O)N3CCOCC3)CC4)cc2)nn1 | 6.87% (inactive) |
| Cc1cc(C)n2ncc(C(=O)Nc3ccc4c(c3)OCCO4)c2n1 | -31.2% (inactive) |
| COc1ccc(OC)c(CNC(=O)Cn2nc(C)c3c(C)n(-c4ccc(C)cc4)nc3c2=O)c1 | 39.4% (active) |
